According to PubChem BioAssay (NCI):
About 83,000 compounds went through this panel and 20% of them were active in at least one assay; those are over-represented in the sample as a whole.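 Results are percent growth after 48 hours of single-concentration exposure. 100 means growth as in untreated cells, lower positive values show inhibition; negative values down to -100 show cell death.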 Values without a mark were called inactive. The source made the active and inactive calls. Rule for the calls: active = growth percent below 10; inactive = the rest.

What follows are molecules tested on KM12 colon (assay: NCI-60 one-dose screen, 48 h (100 = growth as untreated, 0 = no growth, -100 = all killed)). Conditions: 10 µM unless noted.

Compound | growth
COc1ccc(/C=C/C(=O)c2ccc(NC(=O)CSc3nnc(-c4ccc(OC)cc4)n3-c3ccccc3)cc2)cc1 | 102%
CCCCNCCC(O)c1cc2ccc(C(F)(F)F)cc2c2cc(C(F)(F)F)ccc12 (stereo not drawn) | -85.2% (active)
Cc1ccc(N2C3c4ccccc4N(S(=O)(=O)c4ccc(C)cc4)C2c2ccccc2N3S(=O)(=O)c2ccc(C)cc2)cc1 | 95.4%
Cc1ccc(C2CC(c3cccs3)=NN2c2ccc(S(N)(=O)=O)cc2)s1 (stereo not drawn) | 93.2%
O=C(Nc1ccc(OS(=O)(=O)c2ccc(F)cc2)cc1)C12CC3CC(CC(C3)C1)C2 | 37.3%
CCCCCc1c(C)[nH]c(/C=C2\N=C(c3ccc[nH]3)C=C2CC)c1C | -91.4% (active)
CC(COC(=O)c1ccccc1)N1CC2CCC(C1)O2 (stereo not drawn) | 109%
Cc1cc(C)c(C#N)c(SCC(=O)c2sc3c(C#N)c(C)cc(C)[n+]3c2[O-])n1 | 16.4%
COc1ccc(-c2nc(-c3ccccc3OCc3ccccc3OC)nc(C)c2C(C)=O)cc1 | 64.4%
COc1c(-c2cc(-c3ccc(C)o3)[nH]c(=O)n2)c(O)cc2occc12 | 36.1%
Cc1cc(NC(=O)C2c3ccccc3C(=O)N(CC(C)C)C2c2cccs2)no1 (stereo not drawn) | 86.8%
OC(c1cc2c(Cl)cc(Cl)cc2c2cc(C(F)(F)F)ccc12)C1CCCCN1 (stereo not drawn) | -84.6% (active)
Cc1nc2ccc(Nc3nc(Cl)nc(N4CCOCC4)n3)cc2n1Cc1ccccc1 | 95.8%
O=C(CS)OCC(COC(=O)CS)(COC(=O)CS)COC(=O)CS | 67.5%
C=CCN(CCOC(=O)c1ccc([N+](=O)[O-])cc1)CCOC(=O)c1ccc([N+](=O)[O-])cc1 | 103%
CCN1CCN(Cc2ccc(NC(=O)c3nc4ccc5[nH]ncc5c4c4c3CCCC4)cc2C(F)(F)F)CC1 | 4.08% (active)
CN(C)c1ccc(N2Cc3ccccc3OC3=C2C(=O)c2c(O)ccc(O)c2C3=O)cn1 | -41.9% (active)
CCCc1n(Cc2ccc3ccccc3n2)cc[n+]1Cc1ccc2ccccc2c1 | -4.46% (active)
COc1cc(-c2csc(NC(=O)Nc3cccc(C(F)(F)F)c3)n2)cc(OC)c1OC | 34.5%
COc1ccc2[nH]c(C(=O)OCc3ccc4c(Br)cc(Br)c(O)c4n3)cc2c1 | -48.6% (active)
Cc1cc(C)cc(CCCCCCCCCCCCCCCCCC(=O)O)c1 | 106%
CS(=O)(=O)Nc1cc(-c2cc3ncc(C#N)c(Nc4ccc(Oc5ccccc5)c(Cl)c4)c3s2)cnc1Cl | 56.8%
CCn1c(CN2CCN(Cc3ccccc3)CC2)nc2cc(NC(=O)c3cccs3)ccc21 | -93.5% (active)
